# Measured values as given in PubChem BioAssay (Tox21).
# Results filed as inconclusive are left out. A call without a number means that no potency is given here. Calls of active or inactive are those of the source. Unless noted, calls follow the shape of the full dose curve.
# Legend:
# [1] = biological target: Gonadotropin-releasing hormone receptor (Homo sapiens) (UniProt P30968); test: Human gonadotropin-releasing hormone receptor (GnRHR) small molecule agonists, calcium flux assay in GnRHR-HEK293 cells (AID 1920063); also: nearly all actives have a fitted effect of over 35% in size
# Gonadotropin-releasing hormone receptor (Homo sapiens), sequence (P30968 whole entry, looked up): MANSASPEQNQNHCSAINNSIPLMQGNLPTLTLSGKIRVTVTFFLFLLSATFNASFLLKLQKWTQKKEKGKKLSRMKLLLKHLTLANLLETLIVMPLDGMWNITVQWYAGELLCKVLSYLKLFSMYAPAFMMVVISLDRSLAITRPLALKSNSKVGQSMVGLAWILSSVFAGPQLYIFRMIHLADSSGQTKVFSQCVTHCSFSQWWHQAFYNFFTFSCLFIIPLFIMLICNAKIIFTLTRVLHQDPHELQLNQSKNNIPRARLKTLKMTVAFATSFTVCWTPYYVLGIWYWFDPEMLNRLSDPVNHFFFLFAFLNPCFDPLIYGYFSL
# In short: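 Fluorescence kinetics (480 nm excitation, 540 nm emission; 3 min, 1 s steps) report calcium mobilisation in human GnRHR-HEK293 cells in agonist mode. Dye incubation: 1 h, 37 C.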
# [2] = biological target: KiSS-1 receptor (Homo sapiens) (UniProt Q969F8); test: Human kisspeptin (KISS1R) small molecule agonists, calcium flux assay in KISS1R-HEK293 cells (AID 1920064; active = well fitted activation curve with a large enough effect in the repeat runs)
# KiSS-1 receptor (Homo sapiens), sequence (Q969F8 whole entry, looked up): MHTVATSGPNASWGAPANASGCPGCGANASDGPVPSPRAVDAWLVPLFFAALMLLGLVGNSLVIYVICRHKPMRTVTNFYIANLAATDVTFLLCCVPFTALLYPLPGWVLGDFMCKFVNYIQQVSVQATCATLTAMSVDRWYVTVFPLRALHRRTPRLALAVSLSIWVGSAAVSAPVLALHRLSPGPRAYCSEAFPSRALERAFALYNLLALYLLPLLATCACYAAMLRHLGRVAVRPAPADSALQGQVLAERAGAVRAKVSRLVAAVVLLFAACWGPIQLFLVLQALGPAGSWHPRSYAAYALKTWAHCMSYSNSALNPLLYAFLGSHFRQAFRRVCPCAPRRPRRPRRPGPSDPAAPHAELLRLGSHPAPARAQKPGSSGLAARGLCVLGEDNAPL
# In short: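 Measures KISS1R agonism through calcium-sensitive dye fluorescence in stably transfected HEK293 cells, read for 3 min after pin-tool compound delivery; 15-point titrations in triplicate.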
# [3] = G protein-coupled receptor (GPCR) small molecule agonists, calcium flux assay: HEK293 wild type cell line counter screen (AID 1920065)
# In short: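 Readout: fluorescence at 480 nm excitation/540 nm emission, sampled at 1 s intervals for 3 min. Cells had been cultured 18 h, then dye-loaded 1 h at 37 C before compound or ATP addition.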
# [4] = p53 small molecule agonists, cell-based qHTS assay with human liver microsomes (AID 1963577)
# In short: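 Fluorescence of the beta-lactamase reporter in p53RE-bla cells, detected with LiveBLAzer substrate (2 h, room temperature, dark), served as the read-out after 16 h compound exposure at 37 C with human liver microsomes and NADPH, each 0.5 mg/mL final.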
# [5] = p53 small molecule agonists, cell-based qHTS assay with rat liver microsomes (AID 1963578)
# In short: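 Cells carrying a p53 response element–beta-lactamase reporter were plated and rested 5 h, then dosed with compound in DMSO plus rat liver microsomes and NADPH, each at 0.5 mg/mL final. After 16 h at 37 C, LiveBLAzer substrate was added for 2 h.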
# [6] = p53 small molecule agonists, cell-based qHTS assay with human liver microsomes: qHTS cell viability counter screen (AID 1963579); also: nearly all actives have a fitted effect of over 45% in size; also: potency is read from the fitted curve at half-maximal effect
# In short: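 Cytotoxicity counter screen: p53RE-bla, 4,000 cells/well; 5 h settle, 37 C/5% CO2; cpd + HLM 0.5 mg/mL + NADPH 0.5 mg/mL (final); 16 h, 37 C; CellTiter-Glo, 30 min RT, luminescence.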
# [7] = p53 small molecule agonists, cell-based qHTS assay with rat liver microsomes: qHTS cell viability counter screen (AID 1963580); also: nearly all actives have a fitted effect of over 45% in size
# In short: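 p53RE-bla HCT-116 cells (4,000/well) rested 5 h at 37 C, then given Tox21 compounds in DMSO with rat liver microsomes (0.5 mg/mL final) plus NADPH (0.5 mg/mL final) for 16 h at 37 C. Viability read by CellTiter-Glo luminescence after 30 min at room temperature.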
# [8] = p53 small molecule agonists, cell-based qHTS assay: qHTS cell viability counter screen (AID 1963581); also: nearly all actives have a fitted effect of over 45% in size
# In short: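 In the same plates used for the p53 bla reporter, HCT-116 cells given compounds for 16 h at 37 C received CellTiter-Glo; luminescence was recorded 30 min later at room temperature.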
# [9] = p53 small molecule agonists, cell-based qHTS assay (AID 1963582; active = well fitted activation curve with a large enough effect in the signal ratio in the repeat runs, not every such curve was filed as active; the % refers to the signal ratio; also: potency is read from the fitted curve at half-maximal effect)
# In short: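 Compounds are pin-transferred in DMSO onto p53RE-bla cells and incubated 16 h at 37 C. The B/G FRET beta-lactamase substrate is then applied for 2 h at RT and fluorescence recorded.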
# [10] = biological target: 5-hydroxytryptamine receptor 2A (Homo sapiens) (UniProt P28223); test: 5-hydroxytryptamine receptor 2A (HTR2A) small molecule antagonists, cell-based qHTS assay (AID 1963586); also: nearly all actives have a fitted effect of over 45% in size; also: potency is read from the fitted curve at half-maximal effect
# 5-hydroxytryptamine receptor 2A (Homo sapiens), sequence (P28223 whole entry, looked up): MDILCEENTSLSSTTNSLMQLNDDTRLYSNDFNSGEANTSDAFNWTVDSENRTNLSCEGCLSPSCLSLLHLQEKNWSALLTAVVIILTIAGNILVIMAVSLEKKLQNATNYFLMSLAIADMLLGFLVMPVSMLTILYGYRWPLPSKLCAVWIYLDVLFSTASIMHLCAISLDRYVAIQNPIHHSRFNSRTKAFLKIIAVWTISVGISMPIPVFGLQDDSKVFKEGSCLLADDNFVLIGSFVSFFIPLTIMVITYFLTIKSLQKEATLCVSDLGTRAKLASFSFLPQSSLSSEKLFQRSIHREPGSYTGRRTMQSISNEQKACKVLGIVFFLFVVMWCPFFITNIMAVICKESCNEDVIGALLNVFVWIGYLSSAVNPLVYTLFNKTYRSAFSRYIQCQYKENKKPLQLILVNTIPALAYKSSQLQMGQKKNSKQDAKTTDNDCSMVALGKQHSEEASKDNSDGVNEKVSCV
# In short: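 Antagonist-mode intracellular calcium assay: DOI (4 nM) added after 5 min compound pre-incubation at room temperature to dye-loaded HTR2A-CHO cells. Fluorescence followed for 3 min, sampled every second.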
# [11] = biological target: 5-hydroxytryptamine receptor 2A (Homo sapiens) (UniProt P28223); test: 5-hydroxytryptamine receptor 2A (HTR2A) small molecule agonists, cell-based qHTS assay (AID 1963587); also: nearly all actives have a fitted effect of over 30% in size
# In short: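 HTR2A-CHO cells, plated 18 h at 37 C/5% CO2, dye-loaded 1 h at 37 C; compounds in DMSO added by pin tool (agonist mode). Intracellular calcium flux read as kinetic fluorescence on FDSS over 2 min at 1 s intervals.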
# [12] = biological target: Muscarinic acetylcholine receptor M1 (Homo sapiens) (UniProt P11229); test: Cholinergic receptor muscarinic 1 (CHRM1) small molecule antagonists, cell-based qHTS assay (AID 1963588); also: nearly all actives have a fitted effect of over 40% in size; also: potency is read from the fitted curve at half-maximal effect
# Muscarinic acetylcholine receptor M1 (Homo sapiens), sequence (P11229 whole entry, looked up): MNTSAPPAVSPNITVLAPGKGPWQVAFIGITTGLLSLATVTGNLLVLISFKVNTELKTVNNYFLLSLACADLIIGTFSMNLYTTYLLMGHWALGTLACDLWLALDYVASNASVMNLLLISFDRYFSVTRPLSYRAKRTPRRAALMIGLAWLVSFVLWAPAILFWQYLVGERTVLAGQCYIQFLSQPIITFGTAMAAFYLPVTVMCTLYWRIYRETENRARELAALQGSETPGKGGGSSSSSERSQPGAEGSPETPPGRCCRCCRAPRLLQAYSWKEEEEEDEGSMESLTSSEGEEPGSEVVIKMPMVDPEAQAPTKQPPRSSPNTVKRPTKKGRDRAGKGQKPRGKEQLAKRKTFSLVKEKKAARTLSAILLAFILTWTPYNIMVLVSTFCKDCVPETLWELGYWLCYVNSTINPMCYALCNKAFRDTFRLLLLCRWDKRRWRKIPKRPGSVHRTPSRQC
# In short: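 CHRM1-CHO calcium-flux assay, antagonist mode. Cells were seeded 18 h, dye-loaded 1 h at 37 C and given compound for 5 min at RT, then acetylcholine was added at 50nM. FDSS fluorescence was read 3 min; 15 concentrations, three runs.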
# [13] = biological target: Muscarinic acetylcholine receptor M1 (Homo sapiens) (UniProt P11229); test: Cholinergic receptor muscarinic 1 (CHRM1) small molecule agonists, cell-based qHTS assay (AID 1963589); also: nearly all actives have a fitted effect of over 35% in size
# In short: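 Each compound was tested at 15 concentrations across three independent runs on dye-loaded CHO cells stably expressing human CHRM1, reading intracellular calcium fluorescence kinetically at 1 sec intervals.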
# [14] = cAMP Responsive Elements (CRE) small molecule agonists, cell-based qHTS assay (AID 1963590)
# In short: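 Cell line: CRE-bla HEK 293T; medium DMEM/10% dialyzed FBS/0.1 mM NEAA/1 mM pyruvate/25 mM HEPES; 3 h compound exposure; beta-lactamase FRET readout after 2 h substrate loading at RT.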
# [15] = cAMP Responsive Elements (CRE) small molecule antagonists, cell-based qHTS assay (AID 1963591; active = well fitted inhibition curve with a large enough effect in the signal ratio in the repeat runs, not every such curve was filed as active; the % refers to the signal ratio)
# In short: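 Inhibition of NKH477-driven (0.25 uM final) CRE-beta-lactamase signal in HEK293T cells, 3 h compound exposure at 37 °C, detected by FRET substrate fluorescence.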
# [16] = biological target: Beta-2 adrenergic receptor (Homo sapiens) (UniProt P07550); test: Adrenergic beta2 receptor (ADRB2) small molecule antagonists, cell-based qHTS assay (AID 1963592); also: series mostly up to about 92 µM; nearly all actives have a fitted effect of over 50% in size
# Beta-2 adrenergic receptor (Homo sapiens), sequence (P07550 whole entry, looked up): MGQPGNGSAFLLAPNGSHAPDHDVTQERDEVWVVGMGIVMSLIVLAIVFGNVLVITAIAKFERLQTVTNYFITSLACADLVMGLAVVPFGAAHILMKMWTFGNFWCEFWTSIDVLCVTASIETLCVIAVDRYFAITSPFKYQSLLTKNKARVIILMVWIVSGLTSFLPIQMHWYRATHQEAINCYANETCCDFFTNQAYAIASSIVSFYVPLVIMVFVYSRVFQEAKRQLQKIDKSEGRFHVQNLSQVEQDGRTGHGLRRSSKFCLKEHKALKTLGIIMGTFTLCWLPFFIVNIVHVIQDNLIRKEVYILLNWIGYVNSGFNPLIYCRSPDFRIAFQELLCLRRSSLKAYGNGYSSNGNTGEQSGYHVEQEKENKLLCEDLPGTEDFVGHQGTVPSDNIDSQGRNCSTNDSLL
# In short: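 Cells (CHO, stable ADRB2 overexpression) incubated 18-20hr at 37C; compounds added from DMSO; agonist mix (1nM isoproterenol, 100uM IBMX, 25uM Ro-20-1724) added; 0.5hr RT; d2-cAMP and anti-cAMP-cryptate added; 1hr RT; 665/615 nm read.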
# [17] = biological target: Beta-2 adrenergic receptor (Homo sapiens) (UniProt P07550); test: Adrenergic beta2 receptor (ADRB2) small molecule agonists, cell-based qHTS assay (AID 1963593);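 also: CHO cells stably overexpressing human ADRB2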
# In short: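 CHO cells stably over-expressing ADRB2 were plated overnight at 37C, then dosed with compounds plus a stimulation mix containing 100uM IBMX and 25uM Ro-20-1724 for 0.5hr at room temperature. cAMP was measured by HTRF competition, 1hr.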
# [18] = biological target: D(2) dopamine receptor (Homo sapiens) (UniProt P14416); test: Dopamine D2 receptor (DRD2) small molecule agonists, cell-based qHTS assay (AID 1963594); also: nearly all actives have a fitted effect of over 35% in size; also: potency is read from the fitted curve at half-maximal effect
# D(2) dopamine receptor (Homo sapiens), sequence (P14416 whole entry, looked up): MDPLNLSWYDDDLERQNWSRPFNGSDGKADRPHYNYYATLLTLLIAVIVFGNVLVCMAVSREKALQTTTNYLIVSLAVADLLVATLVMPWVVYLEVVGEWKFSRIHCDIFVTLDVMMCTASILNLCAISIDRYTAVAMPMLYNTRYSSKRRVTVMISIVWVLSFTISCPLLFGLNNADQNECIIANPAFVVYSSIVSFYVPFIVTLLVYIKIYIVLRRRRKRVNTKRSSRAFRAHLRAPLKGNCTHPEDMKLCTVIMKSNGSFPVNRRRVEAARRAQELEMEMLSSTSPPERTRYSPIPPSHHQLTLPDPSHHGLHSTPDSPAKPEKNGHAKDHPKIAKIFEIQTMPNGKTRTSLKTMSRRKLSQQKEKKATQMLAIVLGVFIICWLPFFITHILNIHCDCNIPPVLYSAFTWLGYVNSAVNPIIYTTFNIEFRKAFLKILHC
# In short: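 HEK293 cells stably expressing DRD2 were cultured 24 h at 37 C, then given Ro20-1724 (0.1 mM final) and compounds for 10 min at room temperature. NKH477 (200nM) was then added for 30 min. cAMP was read by HTRF.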
# [19] = biological target: D(2) dopamine receptor (Homo sapiens) (UniProt P14416); test: Dopamine D2 receptor (DRD2) small molecule antagonists, cell-based qHTS assay (AID 1963595; active = well fitted inhibition curve with a large enough effect in the signal ratio in the repeat runs, with a control signal flat; the % refers to the signal ratio)
# In short: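 DRD2-HEK293; 0.1 mM Ro20-1724; cpd 10 min RT; NKH477 200 nM + quinpirole 12 nM, 30 min RT; HTRF cAMP (cAMP-d2/anti-cAMP cryptate), 665/620 nm ratio after 1 h.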
SMILES,Potency [1],Potency [2],Potency [3],Potency [4],Potency [5],Potency [6],Potency [7],Potency [8],Potency [9],Potency [10],Potency [11],Potency [12],Potency [13],Potency [14],Potency [15],Potency [16],Potency [17],Potency [18],Potency [19]
C=CCS(=O)(=O)O,inactive,inactive,inactive,inactive,inactive,inactive,inactive,inactive,inactive,inactive,inactive,inactive,inactive,inactive,inactive,inactive,inactive,inactive,inactive
O[C@@H]([C@H](O)[C@H](O)CBr)[C@H](O)CBr,inactive,inactive,inactive,inactive,inactive,inactive,inactive,inactive,inactive,inactive,inactive,inactive,inactive,inactive,inactive,inactive,inactive,inactive,inactive
OCCN1CCN(CCCN2c3ccccc3C=Cc3ccccc32)CC1,inactive,inactive,inactive,inactive,inactive,inactive,inactive,inactive,–,16.3 µM (active),inactive,inactive,inactive,inactive,inactive,inactive,inactive,inactive,–
CNC(=O)[C@H]1O[C@@H](n2cnc3c(NCc4cc(Cl)ccc4OCc4cc(C)no4)ncnc32)[C@H](O)[C@@H]1N,inactive,inactive,inactive,inactive,inactive,inactive,inactive,inactive,inactive,inactive,inactive,inactive,inactive,inactive,inactive,inactive,–,inactive,–
O=C(O)c1ccco1,inactive,inactive,inactive,inactive,inactive,inactive,inactive,inactive,inactive,inactive,inactive,inactive,inactive,–,inactive,inactive,–,inactive,inactive
CCN1CCc2nc(N)oc2CC1,inactive,inactive,inactive,inactive,inactive,inactive,inactive,inactive,inactive,inactive,inactive,inactive,inactive,inactive,inactive,inactive,–,26.6 µM (active),inactive
CC(=O)OCC(=O)Nc1cc(C#N)cc(NC(=O)COC(C)=O)c1Cl,inactive,inactive,inactive,inactive,inactive,inactive,–,inactive,inactive,inactive,inactive,inactive,inactive,inactive,inactive,inactive,inactive,–,inactive
CC(=O)c1sc(C)nc1C,inactive,inactive,inactive,inactive,inactive,inactive,inactive,inactive,inactive,inactive,inactive,inactive,inactive,–,inactive,inactive,–,inactive,inactive
CCCCCCCCO[C@@H]1O[C@H](CO)[C@@H](O)[C@H](O)[C@H]1O,inactive,inactive,inactive,inactive,inactive,inactive,inactive,inactive,inactive,inactive,inactive,inactive,inactive,inactive,inactive,inactive,inactive,inactive,–
Cc1ccccc1C,inactive,inactive,inactive,inactive,inactive,inactive,–,inactive,inactive,inactive,inactive,0.0015 µM (active),inactive,inactive,inactive,inactive,inactive,inactive,inactive
CCC(C)SSC(C)CC (stereo not given),inactive,inactive,inactive,inactive,inactive,inactive,inactive,inactive,inactive,inactive,inactive,inactive,inactive,inactive,inactive,inactive,inactive,inactive,inactive
C1CCCCC1,inactive,inactive,inactive,inactive,inactive,inactive,inactive,inactive,inactive,inactive,inactive,inactive,inactive,inactive,inactive,inactive,–,inactive,inactive
CO[Si](C)(C)OC,inactive,inactive,inactive,inactive,inactive,inactive,inactive,inactive,inactive,inactive,inactive,inactive,inactive,inactive,inactive,inactive,inactive,inactive,–
C=CC(C)(CCC=C(C)C)OC(=O)CC (stereo not given),inactive,inactive,inactive,inactive,inactive,inactive,–,inactive,inactive,inactive,inactive,inactive,inactive,inactive,inactive,inactive,inactive,inactive,inactive
O=S(=O)(O)CCN1CCN(CCO)CC1,inactive,inactive,inactive,inactive,inactive,inactive,inactive,inactive,inactive,inactive,inactive,inactive,inactive,inactive,inactive,inactive,inactive,inactive,inactive
Cc1ccc(C)o1,inactive,inactive,inactive,inactive,inactive,inactive,inactive,inactive,inactive,inactive,inactive,inactive,inactive,inactive,inactive,inactive,–,inactive,inactive
CCCCOC(=O)CCS,inactive,inactive,inactive,inactive,inactive,inactive,inactive,–,inactive,inactive,inactive,–,inactive,inactive,inactive,inactive,inactive,inactive,inactive
CCOc1ncc(F)c(=O)[nH]1,inactive,inactive,inactive,inactive,inactive,inactive,inactive,inactive,–,inactive,inactive,–,inactive,inactive,inactive,inactive,inactive,inactive,inactive
CN(CC1(C)CCCO1)S(=O)(=O)c1ccc(Cl)c(S(N)(=O)=O)c1 (stereo not given),inactive,inactive,inactive,inactive,inactive,inactive,inactive,inactive,inactive,inactive,inactive,inactive,inactive,inactive,inactive,inactive,–,inactive,–
NCC1CCCC(CN)C1 (stereo not given),inactive,inactive,inactive,inactive,inactive,inactive,inactive,inactive,inactive,inactive,inactive,18.8 µM (active),inactive,–,inactive,inactive,inactive,–,inactive
O=C(OCCOCCO)c1ccccc1Nc1cccc(C(F)(F)F)c1,inactive,inactive,inactive,inactive,inactive,inactive,inactive,inactive,inactive,inactive,inactive,inactive,inactive,inactive,inactive,inactive,inactive,inactive,inactive
CCOc1ccccc1C(N)=O,inactive,inactive,inactive,inactive,inactive,inactive,inactive,inactive,inactive,inactive,inactive,inactive,inactive,inactive,inactive,inactive,inactive,inactive,inactive
CN(C)c1ccc2nc3ccc(=[N+](C)C)cc-3sc2c1,inactive,inactive,inactive,inactive,inactive,8.14 µM (active),–,inactive,28.9 µM (active),inactive,inactive,inactive,inactive,inactive,inactive,–,–,–,–
O=c1[nH]c2ccccc2c(=O)n1CCCl,inactive,inactive,inactive,inactive,inactive,inactive,inactive,inactive,inactive,inactive,inactive,inactive,inactive,inactive,inactive,inactive,inactive,inactive,inactive
CSc1ccc(C(=O)c2[nH]c(=O)[nH]c2C)cc1,inactive,inactive,inactive,inactive,inactive,inactive,inactive,inactive,inactive,inactive,inactive,inactive,inactive,inactive,inactive,inactive,inactive,inactive,inactive
CC(=O)O[C@H]1C[C@@H]2CC[C@@]1(C)C2(C)C,inactive,inactive,inactive,inactive,inactive,inactive,inactive,inactive,inactive,inactive,inactive,inactive,inactive,inactive,inactive,–,–,inactive,inactive
CNC1(C)C2CCC(C2)C1(C)C (stereo not given),inactive,inactive,inactive,inactive,inactive,inactive,inactive,inactive,inactive,inactive,inactive,inactive,–,inactive,inactive,inactive,inactive,inactive,inactive
